# PNC inhibitor – High Content Assay for Compounds that inhibit the Assembly of the Perinucleolar Compartment; 140,000 tested, 3.1% active; PC3M PTB-GFP, PNC prevalence imaging, 16 h; active compounds read low; activity change (PNC), negative = inhibition, % at 10 µM;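 active = readout at or below -70, meaning at least 70% loss of cells showing the perinucleolar compartment, a nuclear body marking cancer cells; inconclusive = readout between -30 and a set limit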;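 note: plate controls were DMSO wells for no effect and camptothecin positive control wells for full effect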
#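 Read-out is percentage of cells bearing a perinucleolar compartment, from automated 20x imaging of fixed, Hoechst-stained PC3M PTB-GFP cells. Cells were seeded 4 h, then exposed 16 h to compound (23 nl of library stock) in duplicate plates.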
# HPGD inh – qHTS Assay for Inhibitors of HPGD (15-Hydroxyprostaglandin Dehydrogenase) | 15-hydroxyprostaglandin dehydrogenase [NAD(+)] (Homo sapiens), P15428 | purified HPGD, NADH fluorescence kinetic, PGE2 substrate | Potency, µM, without a hit: top-dose activity change, negative = inhibition, hits mostly inhibitors | 150,000 tested, 4.3% active; note: potency is the fitted concentration of half-maximal effect
#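 20 nM HPGD preincubated 15 min at room temperature with compound in 50 mM Tris-HCl pH 8, 0.01% Tween 20. Started with 1 mM NAD+ and 30 uM prostaglandin E2; NADH fluorescence (360/450 nm) read 5 times over 30-s intervals, last minus first.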
# 12-hLO inh – qHTS Assay for Inhibitors of 12-hLO (12-human lipoxygenase); Potency, µM (highest dose often 57.1 µM), for inactives: at the highest dose activity change, negative = inhibition, most hits filed as inhibitors; purified 12-hLO, xylenol orange hydroperoxide absorbance; 150,000 tested, 0.12% active; AID 1452, 2008; Polyunsaturated fatty acid lipoxygenase ALOX12 (Homo sapiens), P18054; active = well fitted inhibition curve with a large enough effect; inconclusive = small, poorly fitted or top-dose-only effect; note: potency is the fitted concentration of half-maximal effect; nearly all actives have a fitted effect of over 55% in size
#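 Lipoxygenase turnover measured by absorbance at 573 and 405 nm after Fe-XO development. Human 12hLO 150 nM, arachidonate 40 uM, pH 7.0 Hepes buffer with detergent; 15 min compound preincubation, 30 min reaction.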
# LMNA splice mod – qHTS Assay for Modulators of Lamin A Splicing | HeLa LMNA splicing GFP/RFP minigene ratio, 48 h | Potency, µM (titrated, usually from 46.1 µM), for inactives: at the top dose ratio change, negative = inhibition, most hits filed as inhibitors | 200,000 tested, 0.01% active | AID 1487, 2009; active = well fitted inhibition curve with a large enough effect in the signal ratio, with a control signal flat, not every such curve was filed as active; inconclusive = small, poorly fitted or top-dose-only effect, or effect the other way, or a change in a side signal; the % refers to the signal ratio; note: potency is the fitted concentration of half-maximal effect
#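 S3 HeLa cells stably expressing lamin A-EGFP splicing minigene plus DsRed2, 600 cells/well, 48 h compound exposure at 37C. Laser-scanning cytometry; analysed as GFP (500-530 nm)/RFP (575-640 nm) total intensity ratio; 0.5% DMSO vehicle.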
# ALDH1A1 block – qHTS Assay for Inhibitors of Aldehyde Dehydrogenase 1 (ALDH1A1) | Aldehyde dehydrogenase 1A1 (Homo sapiens), P00352 | Purified ALDH1A1, NADH fluorescence, propionaldehyde substrate | Potency, µM (highest dose often 75.3 µM), without a hit: at the top dose activity, negative = inhibition, usual class: inhibitors | 220,000 tested, 7.3% active;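 note: potency is the fitted concentration of half-maximal effect; plate controls were no enzyme wells and a reference inhibitor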
# Target sequence (P00352 whole entry, looked up): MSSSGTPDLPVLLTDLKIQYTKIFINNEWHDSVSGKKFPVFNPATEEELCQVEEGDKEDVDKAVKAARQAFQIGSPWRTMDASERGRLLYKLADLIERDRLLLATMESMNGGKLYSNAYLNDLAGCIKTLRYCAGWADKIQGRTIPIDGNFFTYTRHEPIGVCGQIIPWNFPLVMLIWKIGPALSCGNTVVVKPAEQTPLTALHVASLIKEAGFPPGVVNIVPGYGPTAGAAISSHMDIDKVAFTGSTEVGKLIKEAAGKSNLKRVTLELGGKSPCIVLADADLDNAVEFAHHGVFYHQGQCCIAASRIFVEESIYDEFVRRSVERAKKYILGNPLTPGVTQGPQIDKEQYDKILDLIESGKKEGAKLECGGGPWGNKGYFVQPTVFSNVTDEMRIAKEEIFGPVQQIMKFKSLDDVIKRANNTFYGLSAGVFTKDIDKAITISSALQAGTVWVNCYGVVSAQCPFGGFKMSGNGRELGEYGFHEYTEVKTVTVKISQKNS
# * marks the source's active call; other numbers are inactive results; ? = inconclusive; . = no result shown; [ ] = another dose, or the depositor's remark. An excerpt weighted towards active compounds, which were near 10% of everything screened. Unless noted, calls come from the whole dose curve; as a rule, active = well fitted inhibition curve with a large enough effect (not every such curve was filed as active); inconclusive = small, poorly fitted or top-dose-only effect, or another doubt; inactive = no such curve, though single readings can be large or run the other way. Unless noted, % is set by controls: 0 for no effect and ±100 for the full control effect.
SMILES,PNC inhibitor,HPGD inh,12-hLO inh,LMNA splice mod,ALDH1A1 block
Cc1ccc(NCCC(=O)c2cccs2)cc1Cl,13,-7%,-5%,-22%,2.5µM*
COc1ccc(OC)c(NC(=O)COCc2cc(-c3ccco3)on2)c1,.,.,.,0%[46 µM],.
Cc1cc(C(F)(F)F)nn1Cc1n[nH]c(=S)n1Cc1ccccc1,-100*,?,-7%,-10%,-12%
COCCCN1CN(Cc2ccccc2)CNC1=S,-92*,-7%,1%,1%,8.9µM*
COc1ccc(C(=O)CCN2CCc3cc(OC)c(OC)cc3C2)cc1,.,.,.,?,0.22µM*
CC(C)Cn1c(N)c(C(=O)COC(=O)c2cnc(Cl)c(Cl)c2)c(=O)n(C)c1=O,.,.,.,-18%[46 µM],0.45µM*
CC(C)NS(=O)(=O)c1ccc(OCC(=O)NCCC2=CCCCC2)cc1,-25,-4%,0%,-5%,-15%
COC(=O)c1c(CSc2ccc(C)c(C)c2)noc1C(=O)NCc1ccc(OC)cc1,10,7.1µM*,-8%,?,?
CCCCCC(=O)O[C@H](CC(=O)O)C[N+](C)(C)C,.,-8%,1%,.,6%
Cn1cnc(S(=O)(=O)N2CCC(C(=O)NCc3ccc(F)cc3)CC2)c1,.,.,.,-2%[46 µM],.
COc1c(Cl)cc(C(=O)NN)cc1Cl,.,.,.,.,2.2µM*
COC(=O)c1ccc(C(/C=C/[C@@H](C)C(=O)NCCN2CCCC2)NC(=O)OCc2ccccc2)cc1 (some centres undefined),.,-8%,-3%,.,-7%
Cc1ccccc1-n1c(SCc2c(C)noc2C)nnc1-c1cccnc1,?,.,-6%,9%,5%
CCCC(=O)Nc1ccc(NC(=O)c2ccco2)cn1,20,.,0%,4%,2%
CCCc1cc2c(=O)c(-c3ccc4c(c3)OCCO4)c(C)oc2cc1OS(C)(=O)=O,?,-12%,-4%,-17%,0.35µM*
CCn1c(SCC(=O)NCc2ccco2)nnc1-c1ccncc1,.,.,.,.,-4%
Cc1c(Cl)cccc1-n1c(SCC(=O)N2CCC(C(=O)O)CC2)nnc1-c1ccncc1,.,.,.,?,-2%
COc1ccc(NS(=O)(=O)c2ccc(OC)c3ccccc23)cn1,-13,-20%,-19%,?,7.1µM*
Cc1cc(=O)n(CC(=O)O)c2ccccc12,.,.,.,.,-6%
CCOC(=O)c1ccc(NS(=O)(=O)c2ccc(SC)cc2)cc1,-27,-13%,-24%,?,?
CN(C)C(=S)c1ccc(N(C)C)cc1,.,.,.,.,0.79µM*
